According to PubChem BioAssay (NCI):
Where “and” joins values, the source holds several entries; their conditions need not be identical. Identical values can stand only once. This is part of a sample that, as a whole, favours compounds with a hit. Of some 79,000 tested, about 15% had one in any assay. The source holds several records for some structures; these can differ, active in one and inactive in another. Calls of active or inactive are those of the source. Cut-off read from the data, not from the text of the source: active = growth inhibition above about 70%; inactive = the rest.

What was measured:
[1] = NCI Yeast Anticancer Drug Screen. Data for the rad50 strain (AID 155);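 note: 0% = growth of vehicle-only cultures of the same strain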; details: S. cerevisiae rad50 strain growth inhibition; at 50.0 µM; stronger effect = higher value
Method in brief: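 A DNA repair-deficient yeast mutant serves as the test organism; compound-induced growth inhibition is calculated against vehicle-treated cells.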

[2] = NCI Yeast Anticancer Drug Screen. Data for the mec2-1 strain (AID 157); details: S. cerevisiae mec2-1 strain, at 50.0 µM, stronger effect = higher value
Method in brief: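 Using mec2-1 yeast: add compound, measure growth, express inhibition versus vehicle-treated cultures.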

[3] = NCI Yeast Anticancer Drug Screen. Data for the sgs1 mgt1 strain (AID 161);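 note: 0% = growth of cultures given vehicle only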; details: S. cerevisiae sgs1 mgt1 strain, at 50.0 µM, stronger effect = higher value
Method in brief: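 This yeast growth screen uses a strain with defined DNA-repair lesions; compound-treated growth is compared with vehicle-treated growth.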

[4] = NCI Yeast Anticancer Drug Screen. Data for the cln2 rad14 strain (AID 165);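 note: 0% = growth equal to vehicle treated cultures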; details: S. cerevisiae cln2 rad14 strain, at 50.0 µM, stronger effect = higher value
Method in brief: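 Yeast strain cln2 rad14, bearing defects in cell cycle control and DNA repair, serves as the test system; values reflect growth inhibition compared with vehicle.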

[5] = NCI Yeast Anticancer Drug Screen. Data for the bub3 strain (AID 167); details: S. cerevisiae bub3 mutant strain, at 50.0 µM, stronger effect = higher value
Method in brief: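 Inhibition values come from growth of compound-treated mutant yeast normalised to vehicle-treated controls.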

[6] = NCI Yeast Anticancer Drug Screen. Data for the mlh1 rad18 strain (AID 175); details: S. cerevisiae mlh1 rad18 strain growth inhibition; at 50.0 µM; stronger effect = higher value
Method in brief: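 Steps: expose repair-defective yeast to compound; measure growth; express inhibition against vehicle-treated controls.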

Measured: growth inhibition

O=C(Nc1nn[nH]n1)c1nc(-c2ccccc2)cc(=O)[nH]1
inactive: [1] -15.6% and -10.2% | [2] -3.75% and 9.5% | [3] 7.35% and 5.4% | [4] -49.8% and 1.15% | [5] 5.7% and -5.95% | [6] 1.95% and -2.25%

CC1C(=O)c2cc3c(cc2CCN(C)Cc2c1ccc1c2OCO1)OCO3 (stereo not given)
inactive: [1] 13.9% and 3.4% | [2] -16.4% and 5.75% | [3] -10.2% and 7.3% | [4] -3.65% and -3.7% | [5] -29.9% and -12.9% | [6] -31.8% and 14.6%

C/C=C/C=C/c1cc2cc3c(c(O)c2c(=O)[nH]1)C1(CC3)C(O)=c2c(=O)c3c(=O)cc(OC)c(=O)c=3c(=O)c2=C1O (stereo not given)
active: [1] 86.8% and 80.7% | [2] 89.8% and 74.3% | [3] 88.7% and 75.2% | [5] 83% and 80.5% | [6] 78.6%
81.8% (active) and 60% (inactive): [4]

CC(O)C(O)C(O)C(O)CO (stereo not given)
inactive: [1] 17.1% and -19.8% | [2] -8.65% and -14.4% | [3] -15.2% and -4.65% | [4] 14.2% and -28.2% | [5] -18.9% and -5.9% | [6] 0.15% and -4.05%

CC1CC(C)(C)C2=NCCN21 (stereo not given)
inactive: [1] 2.25% and -8.15% | [2] -23.6% and -28.6% | [3] -4.8% and 8.8% | [4] -3.2% and 18.6% | [5] -7.3% and 14.2% | [6] -0.7% and -3.25%

CC(=O)C(C)(CCC#N)CCC#N
inactive: [1] -7.25% and 12.7% | [2] 12.1% and -9.2% | [3] -1.4% and -1% | [4] -3.95% and -36.5% | [5] 9.35% and -5.15% | [6] -12.1% and 27%

COc1ccccc1/C=C/C(=O)O
inactive: [1] 30.8% and 25.7% | [2] -7.85% and 14.2% | [3] -5.2% and -7.85% | [4] -7.8% and -13.9% | [5] 3.95% and 10.9% | [6] -22.4% and 6.65%

CC(=O)O[C@@H]1C[C@H](C)CC[C@H]1C(C)C
inactive: [1] 5.85% and 0.6% | [2] -9.8% and -2.35% | [3] -3.05% and -3.7% | [4] 5.8% and 23% | [5] 4.5% and -1.45% | [6] -3.4% and -0.8%

C[N+](C)(C)c1ncnc2c1ncn2C1CC(O)C(CO)O1 (stereo not given)
inactive: [1] 21.2% and -23.1% | [2] 8.45% and 7% | [3] 15.7% and -2.85% | [4] 3.1% and -6.45% | [5] -33% and 10.6% | [6] 7.55% and 8.6%

COC(=O)/C(Cc1cccc(OC(C)=O)c1C(=O)OC)=N/O
inactive: [1] -8.8% and 2.95% | [2] 16.2% and 12.4% | [3] 9.25% and -3.7% | [4] -10.5% and -99.8% | [5] -8.75% and 12.7% | [6] -13.2% and 3.55%

CN(C)N=Nc1ccc(C(=O)O)cc1
inactive: [1] 27.6% and 12.6% | [2] 22.1% and -1.3% | [3] 28.6% and 20.9% | [4] -0.05% and -0.65% | [5] 16.9% and -21.1% | [6] 26.6% and 7.65%

CN(C)C=C(S(C)(=O)=O)S(C)(=O)=O
inactive: [1] 10.2% and -24.7% | [2] -2.05% and -9.9% | [3] 20.1% and -9.85% | [4] -17.5% and 4.25% | [5] 5.8% and 14.9% | [6] 9.1% and -14.8%

NC(C(=O)O)C(CC(=O)O)C(=O)O (stereo not given)
inactive: [1] 1.8% and 9.2% | [2] -2.1% and 11.2% | [3] -1.95% and -2.75% | [4] -57% and -40% | [5] -10.9% and -0.05% | [6] 16.4% and 9.75%

CC(C)(O)CN/C=C(\C(=O)OC(C)(C)C)N1C(=O)c2ccccc2C1=O
inactive: [1] 17.1% and -17% | [2] 3% and -6.7% | [3] 13.8% and -5.45% | [4] -39% and -11.5% | [5] -1.65% and -4.95% | [6] 2.8% and 17.6%

CC(C)CC(NC(=O)COc1ccccc1Cl)C(=O)O (stereo not given)
inactive: [1] -9.6% and 5.05% | [2] 15.5% and 14.3% | [3] 3.4% and 6.9% | [4] -11.8% and -9.2% | [5] 1.25% and 7.15% | [6] -8.75% and -13.3%

CCN1C(=O)C=CC1=O
inactive: [1] 3.4% and -19.9% | [2] -2.55% and 13.7% | [3] 11.8% and -8.5% | [4] 6.8% and -30% | [5] 8.8% and -25.5% | [6] 3.55% and -15.4%

COc1cc(-c2[o+]c3cc(O)cc(O)c3cc2O)cc(O)c1O
inactive: [1] 28.6% and 0.3% | [2] 17.6% and -25.1% | [3] 23.1% and 0.7% | [4] 12.5% and -24.9% | [5] 19.6% and 19.1% | [6] 30.2% and 24.2%

CC(=O)Nc1cc(NC(C)=O)c2ccccc2c1O
inactive: [1] -2.65% and 4.1% | [2] 22% and 5.85% | [3] 13.2% and 8% | [4] 6.05% and 25.1% | [5] 18.9% and 14.3% | [6] 2.7% and 6.75%

CCOC(=O)CNC(=O)c1ccccc1
inactive: [1] 3.7% and -12.2% | [2] -7% and -36.4% | [3] -9.55% and -7.05% | [4] -8% and -13.8% | [5] -2.35% and 27.1% | [6] -1% and -4.65%

Cc1ccc(N=Nc2c(O)ccc3cc(S(=O)(=O)O)ccc23)cc1
inactive: [1] 50.9% and 4.8% | [2] -15.5% and -2.8% | [3] 9.8% and 5.85% | [4] -6.85% and -6.7% | [5] -32.6% and 8.05% | [6] 22.8% and 9.35%
